Screening data as filed in PubChem.
Pf Dd2 inh = Plasmodium falciparum Dd2 growth inhibition; P. falciparum Dd2 growth, SYBR Green, 72 h; 4.3% of 120,000 active; AID 1347417; Potency, µM (doses to about 28.9 µM), for inactives: at the top dose activity, negative = inhibition, hits mostly inhibitors; active = well fitted inhibition curve with a large enough effect;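 also: plate controls were DMSO vehicle for no effect and reference drug for full effect; nearly all actives have a fitted effect of over 65% in size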
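Infected erythrocytes (Dd2, 0.3% parasitemia, 2.5% hematocrit final) are added to compound in RPMI-1640/Albumax II medium, grown 72 h at 37C in low oxygen, then lysed with saponin/Triton-X containing SYBR Green and read by fluorescence.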
* = called active by the depositor; [ ] = another dose, or the depositor's remark. Many of the other results were omitted from the sample, so hits are more common in it than they were. Potency is read from the fitted curve at half-maximal effect.

How did O=C(NC1CC(=O)N(c2ccc(Cl)cc2)C1)c1ccc(S(=O)(=O)N2CCOCC2)cc1 (stereo unspecified) do in these assays?
Pf Dd2 inh: inactive

Results for O=C(NCc1cccc(Cl)c1)c1cc2ccc3cccnc3c2[nH]1 ?
Pf Dd2 inh: 12.6µM*

How did COc1ccc(Nc2nc(-c3c(C)noc3C)cc3cc(CO)oc23)cc1OC do in these assays?
Pf Dd2 inh: 7.94µM*

How did Cc1ccsc1C(=O)N1CCN(c2cc(-c3ccccc3)[nH]n2)CC1 do in these assays?
Pf Dd2 inh: inactive

What do the screens show for `Cc1ccc(C(=O)N2CCC(n3cc(-c4nc(C)no4)nn3)C2)cc1` (stereo unspecified)?
Pf Dd2 inh: inactive

How did CCOc1cc(=O)n2c(c1C(=O)Nc1cc(OC)ccc1OC)CCCC2 do in these assays?
Pf Dd2 inh: 12.4%

What do the screens show for `OCC1CN(C2CCC2)CC12CCN(C1CCC1)CC2` (stereo unspecified)?
Pf Dd2 inh: 1.4%

What do the screens show for `Cc1ccc(-c2cn3c(n2)sc2cc(C(=O)NC4CCCCCC4)ccc23)cc1`?
Pf Dd2 inh: 0.6%

Results for O=C(CCCc1c[nH]c2ccccc12)N1CCc2nc3cc(-c4ccccc4)[nH]n3c(=O)c2C1 ?
Pf Dd2 inh: 17.1%[5.79 µM]

What do the screens show for `COC1CCOC2(CCN(C(=O)Nc3ccc4c(c3)OCCO4)CC2)C1` (stereo unspecified)?
Pf Dd2 inh: 23.8%

How did CCN(CC)C[C@H]1O[C@H](Cc2cc(-c3ccc(F)cc3)on2)CC[C@@H]1O do in these assays?
Pf Dd2 inh: 7.08µM*

What do the screens show for `CCCOc1ccc(CCNC(=O)C2NCCc3[nH]cnc32)cc1OC` (stereo unspecified)?
Pf Dd2 inh: 5.0%

How did Cc1cccc(C)c1Oc1ncccc1CNC(=O)c1[nH]ncc1Cl do in these assays?
Pf Dd2 inh: inactive

What do the screens show for `COCC(=O)N(C)C1CCCc2ccccc21` (stereo unspecified)?
Pf Dd2 inh: -22.6%[44.1 µM]

What do the screens show for `COC(=O)[C@@H]1Cc2c([nH]c3ccccc23)[C@H]2C[C@@H](NCc3cccs3)C[C@@H](c3ccccc3F)N21`?
Pf Dd2 inh: -28.4%

What do the screens show for `COc1ccccc1CNC(=O)Cn1c(=O)ccc2cc(S(=O)(=O)N3CCC(C)CC3)ccc21`?
Pf Dd2 inh: 11.2%

What do the screens show for `COc1ccc(/C=C/C(=O)Nc2sc3c(c2C(N)=O)CCCC3)cc1`?
Pf Dd2 inh: 4.9%

What do the screens show for `COc1ccc(-c2cc(-c3cccc(C(N)=O)c3)cn3cncc23)cc1`?
Pf Dd2 inh: 3.55µM*

How did O=C(CC[C@H]1NC(=O)c2ccccc2NC1=O)NCCCc1nc2ccccc2[nH]1 do in these assays?
Pf Dd2 inh: -10.1%

What do the screens show for `CN(C)C(=O)CN1C(=O)CO[C@H](c2ccc(NS(=O)(=O)Cc3ccccc3)cc2)[C@H]1CO`?
Pf Dd2 inh: 5.4%

How did CCn1cc(-c2ccncc2)cc1C(=O)NCc1cccc(F)c1 do in these assays?
Pf Dd2 inh: -0.4%

Results for COc1ccc2c(c1)C(C[C@H]1CN(C(=O)C3CC3)CC[C@H]1CC(=O)O)=NCC2 ?
Pf Dd2 inh: 13.5%[44.1 µM]

What do the screens show for `O=C1NCCCCCCN(Cc2ccncc2)[C@@H]2CN(C3CCC3)CC[C@H]12`?
Pf Dd2 inh: 13.3%

How did O=C(Cc1cccnc1)N1CCC(N2C(=O)C(OCC3CC3)C23CCCCC3)CC1 (stereo unspecified) do in these assays?
Pf Dd2 inh: -28.1%

How did COc1ccc(C(=O)N[C@@H]2C=C[C@@H](c3c(C)nn(-c4ccc(C)c(Cl)c4)c3C)C2)cc1 do in these assays?
Pf Dd2 inh: 4.47µM*

What do the screens show for `CCc1cccc(C)c1Nc1c(-c2cccc(O)c2)nc2cnccn12`?
Pf Dd2 inh: 8.91µM*

How did COc1ccccc1C(=O)N1CCn2c(nnc2-c2cccnc2)C1 do in these assays?
Pf Dd2 inh: 26.5%

What do the screens show for `CCc1noc(-c2cccn3c(CNC(=O)CCc4cccc(OC)c4)nnc23)n1`?
Pf Dd2 inh: inactive

How did CC1=C[C@@H](CNCc2ccc(C#N)cc2)[C@H](C(C)C)C[C@H]1Cc1nnc(-c2cccnc2)o1 do in these assays?
Pf Dd2 inh: -18.8%

Results for O=C(CCc1ccccc1)N1CCC(Oc2ccc(C(=O)N3CCOCC3)cn2)CC1 ?
Pf Dd2 inh: 11.4%

What do the screens show for `COc1ccc(-c2ccccc2NC(=O)C2CCCN(Cc3c(O)cccc3OC)C2)cc1` (stereo unspecified)?
Pf Dd2 inh: 1.78µM*

Results for CCC1=C(C(=O)OC)C(c2ccccc2C)N2C(CC(=O)NCC3CC3)=CSC2=N1 (stereo unspecified) ?
Pf Dd2 inh: -12.9%

Results for COC[C@@H]1CN(C(=O)Cc2c(C)noc2C)C[C@H]1c1ccncc1 ?
Pf Dd2 inh: 29.6%

What do the screens show for `COCCN1C(=O)c2ccccc2C(C(=O)Nc2cccc(NC(C)=O)c2)C12CCCCC2` (stereo unspecified)?
Pf Dd2 inh: inactive

How did COc1ccc(CN(C)Cc2ncccc2C(=O)O)cc1 do in these assays?
Pf Dd2 inh: 14.7%

What do the screens show for `CCOc1ccc(-n2c(SCC(=O)Nc3cc(C)on3)nc3c([nH]c4ccccc43)c2=O)cc1`?
Pf Dd2 inh: inactive

How did CC(C)C(=O)N1CCCC2(CNS(=O)(=O)c3cccnc3O2)C1 (stereo unspecified) do in these assays?
Pf Dd2 inh: 12.8%

What do the screens show for `COc1cccc(NC(=O)Cn2c(-c3cnccn3)nc(C)c(CCO)c2=O)c1`?
Pf Dd2 inh: inactive

How did COc1ccc2[nH]c(C[C@@H]3C[C@@H](C(C)C)[C@H](CNC(=O)c4cnccn4)C=C3C)nc2n1 do in these assays?
Pf Dd2 inh: inactive

Results for CC(C)(C)C1CCC2(CC1)NC(=O)N(CC(=O)NC1CCc3ccccc31)C2=O (stereo unspecified) ?
Pf Dd2 inh: -22.4%

What do the screens show for `Cn1cnc2cc(C(=O)N3CCNCC(C(=O)O)C3)ccc21` (stereo unspecified)?
Pf Dd2 inh: 2.7%

How did O=C(CCn1nnc(-c2ccccc2)n1)N1CCCC2(CCNCC2)CC1 do in these assays?
Pf Dd2 inh: -9.5%

How did O=C1NCCCCCCN(Cc2ccncc2)[C@@H]2CN(S(=O)(=O)c3cccnc3)CC[C@H]12 do in these assays?
Pf Dd2 inh: -15.1%

What do the screens show for `Cc1cnc(C2CC2)n1CCNC(=O)NC1CCCCC1`?
Pf Dd2 inh: 4.0%

What do the screens show for `O=C(NC1CCCCC1)[C@@H]1C[C@@H](O)CN1C1CCN(C(=O)c2nccc3ccccc23)CC1`?
Pf Dd2 inh: -25.2%

Results for CC(=O)N1CCCC(c2[nH]ccc2C(=O)NCCCn2cccn2)C1 (stereo unspecified) ?
Pf Dd2 inh: 12.3%

Results for Cc1ccc(CNC(=O)c2noc(-c3ccc4c(c3)OCO4)n2)cc1 ?
Pf Dd2 inh: inactive

How did c1cncc(CN2CC[C@H](c3nc4ccccc4[nH]3)C2)c1 do in these assays?
Pf Dd2 inh: -21.2%[44.1 µM]

What do the screens show for `Cc1cc2nc3n(c(=O)c2n1CC(=O)Nc1cccc(C(F)(F)F)c1)CCC3`?
Pf Dd2 inh: -7.5%

How did CCOC(=O)c1c(NC(=O)COc2ccc(CC)cc2)sc2c1CCCC2 do in these assays?
Pf Dd2 inh: 6.6%

Results for COc1cc(CN2CCC3(CCN(CC4CC4)CC3)C(CO)C2)ccc1F (stereo unspecified) ?
Pf Dd2 inh: 8.91µM*

What do the screens show for `COCC1CN(C2CCC2)CC12CCN(C(=O)c1ccccn1)CC2` (stereo unspecified)?
Pf Dd2 inh: 11.5%

How did COc1ccc(-c2cc(-c3cnn(C)c3)cn3cncc23)cn1 do in these assays?
Pf Dd2 inh: 10µM*
